V-ATPase pHluor = regulators of yeast V-ATPase proton pumping, primary screen, pHLuorin cytosolic pH fluorescence. response, % at 10 µM. actives 0.37% (n = 350,000). AID 504577, 2011. S. cerevisiae; in the data active = response mostly above about 7.3%, no sharp cut-off; inactive = mostly below about 5.4%; also: actives read high
CR mimetic SO = reduction of superoxide in aged yeast, primary screen, HTS. S. cerevisiae aged cells, superoxide DHE fluorescence; hits give low values. superoxide response (% of plate mean), % at 10 µM. actives 0.18% (n = 330,000);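 active = superoxide response under a set limit, about three screen SD below normal, cut at about 65% in these data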;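 also: yeast aged for seven days with compound at 30 °C before DHE staining; 100% = average MFI of all compound-treated wells on the plate with controls excluded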
PKA-R2B act = activators of PKA-R2B holoenzyme, primary screen, biochemical, fluorescence polarization, Cy5-IP20, human. cAMP-dependent protein kinase catalytic subunit beta (Homo sapiens) + cAMP-dependent …. PKA-R2B holoenzyme dissociation; R2B truncated from residue 108, S112A mutant; 0% DMSO only, 100% 113 µM cGMP. activation, % at 11.4 µM. actives 0.079% (n = 340,000). AID 504700, 2011;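 active = activation above a cutoff set at the mean over all compounds plus 3 SD, cut at about 18% in these data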;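 also: higher means more holoenzyme dissociation and a rise in polarization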
Target sequence (P31323 whole entry, looked up, other chains not shown, the tested form may be a part): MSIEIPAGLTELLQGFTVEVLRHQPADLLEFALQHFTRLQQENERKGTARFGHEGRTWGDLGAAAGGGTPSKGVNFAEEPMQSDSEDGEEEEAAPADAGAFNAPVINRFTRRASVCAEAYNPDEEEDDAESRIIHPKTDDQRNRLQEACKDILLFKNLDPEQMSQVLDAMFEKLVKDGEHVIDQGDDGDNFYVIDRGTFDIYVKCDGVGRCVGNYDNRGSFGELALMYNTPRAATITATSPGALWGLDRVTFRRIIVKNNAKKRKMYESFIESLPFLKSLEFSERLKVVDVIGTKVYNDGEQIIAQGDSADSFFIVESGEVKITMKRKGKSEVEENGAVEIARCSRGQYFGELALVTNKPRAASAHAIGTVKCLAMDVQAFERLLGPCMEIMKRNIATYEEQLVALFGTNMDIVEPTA
PKA-R1A activ = activators of PKA-R1A holoenzyme, primary screen, biochemical, fluorescence polarization, Cy5-IP20, bovine R1A, mouse PKAc; actives 0.083% (n = 340,000); PKA-R1A dissociation; scaled: DMSO 0%, 113 µM cGMP 100%; activation, % at 11.4 µM;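 active = percent activation above the mean of all tested compounds plus 3 SD, cut at about 19% in these data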;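 also: higher means more PKAc released from R1A so a rise in polarization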
PolyA inh = polyadenylation inhibitors in yeast reporter cells, primary screen, luminescence, S. cerevisiae | S. cerevisiae SKY197-pL101 polyadenylation reporter, beta-gal luminescence; efflux-impaired pdr1/pdr3 knockout yeast; score 100 = 6 SD above DMSO | activity score, % at 12 µM | actives 0.02% (n = 300,000) | AID 1875, 2009;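 active = lowest replicate activity score at least 50, where 100 means six control SD above control mean; inconclusive = lowest score under 50 but half or more replicates reach 50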;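 also: yeast exposed to compound for 9 h at 30 °C; higher score means more reporter readthrough which indicates perturbed polyadenylation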
JMJD2C inh = inhibitors of GASC-1 histone demethylase, primary screen, biochemical, fluorescence, DELFIA europium; actives 0.069% (n = 330,000); AID 2099, 2009; GST-JMJD2C(1-420) H3K9me3 demethylation; inhibition, % at 2.35 µM;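 active = more than half of a compound's replicate wells show inhibition beyond 50%, single wells judged on their own value; inconclusive = some, but no more than half, of replicates pass 50% inhibition; inactive = no replicate passes 50% inhibition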;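 also: signal counts dimethyl H3K9 product captured on neutravidin plate; 0% = median of DMSO wells and 100% = 0.3 times that DMSO median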
R2B FP artifact = fluorescence polarization artefacts, biochemical, artefact control for PKA-R2B activator project. shares compounds with PKA-R2B act. FP artifact counterscreen. activation, % at 11.4 µM. actives 6% (n = 270); in the data active = activation above about 20%;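 also: Cy5 labelled IP20 peptide probe with compound but no PKA protein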
PKA-R2B act conf = activators of PKA-R2B holoenzyme, confirmation, biochemical, fluorescence polarization, human; activation, % at 11.4 µM; actives 9% (n = 270); shares compounds with PKA-R2B act; PKA-R2B complex, activation; AID 504797, 2011; in the data active = activation above about 19%
Target sequence (P31323 whole entry, looked up): as the sequence (P31323 whole entry, looked up, other chains not shown, the tested form may be a part) above
R1A FP artifact = FP signal interference without PKA proteins, confirmation, artefact control for PKA-R1A activator project, biochemical, fluorescence polarization, triplicate; actives 7% (n = 280); Cy5-IP20 peptide alone, fluorescence polarization artifact counterscreen; shares compounds with PKA-R1A activ; AID 504799, 2011; activation, % at 11.4 µM;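 active = mean activation over triplicate runs exceeds the adjusted cutoff derived for the parent primary screen, cut at about 19% in these data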;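 also: no PKA protein present so any polarization rise reflects compound interference; 0% = tracer peptide mix alone and 100% = mix with added PKA catalytic subunit; higher means stronger polarization artifact and likely false positive in parent screen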
PKA-R1A act conf = activators of PKA-R1A holoenzyme, confirmation, biochemical, fluorescence polarization, Cy5-IP20, triplicate; shares compounds with PKA-R1A activ; PKA-R1A holoenzyme dissociation; activation, % at 11.4 µM; actives 9% (n = 280); AID 504800, 2011;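 active = mean activation over replicate wells exceeds the adjusted hit threshold taken from the earlier primary screen, cut at about 20% in these data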;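 also: 0% = holoenzyme mix with DMSO only and 100% = cGMP-activated control wells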
An asterisk follows results filed as active. Only some compounds are listed: those with a hit (about 0.78% of all), similar ones and a draw of the others.

Results for O=C(Cc1ccc(-n2c(=O)[nH]c3ccccc3c2=O)cc1)N1CCN(c2ccccc2)CC1 ?
V-ATPase pHluor: 1.9; CR mimetic SO: 106.6; PKA-R2B act: -1.2; PKA-R1A activ: -7.9; PolyA inh: 9.1; JMJD2C inh: 8.6

What do the screens show for `Cc1sc(NC(=O)C2CCCCC2C(=O)O)c(C(N)=O)c1-c1ccccc1` (stereo not given)?
V-ATPase pHluor: -2.2; CR mimetic SO: 115.0; PKA-R2B act: 5.0; PKA-R1A activ: 18.6*; PolyA inh: 16.5; JMJD2C inh: 6.2; R1A FP artifact: 3.4; PKA-R1A act conf: 0.7

How did CCn1c(SCC(=O)Nc2ccc3c(c2)OCCO3)nnc1C1CC1 do in these assays?
V-ATPase pHluor: 2.8; CR mimetic SO: 97.4; PKA-R2B act: -7.5; PKA-R1A activ: -3.5; PolyA inh: -1.9; JMJD2C inh: -18.1

How did Cc1ccc(NC(=O)CSc2nc3ccccc3c(=O)n2CC2CCCO2)cc1 (stereo not given) do in these assays?
V-ATPase pHluor: -0.5; CR mimetic SO: 97.3; PKA-R2B act: 2.6; PKA-R1A activ: 18.6*; PolyA inh: -1.1; JMJD2C inh: -4.7; R1A FP artifact: -3.5; PKA-R1A act conf: 2.7

How did Cc1ccc(NC(=O)CN2CCN(c3ccccn3)CC2)cc1S(=O)(=O)N(C)C do in these assays?
V-ATPase pHluor: -2.4; CR mimetic SO: 96.5; PKA-R2B act: -2.4; PKA-R1A activ: -6.1; PolyA inh: 5.2; JMJD2C inh: 5.1

Results for CCN(CC(=O)Nc1ccc(OC)cc1)C(=O)c1ccc2c(c1)NC(=O)C(C)S2 (stereo not given) ?
V-ATPase pHluor: 3.0; CR mimetic SO: 83.8; PKA-R2B act: -0.8; PKA-R1A activ: -1.0; PolyA inh: 16.9; JMJD2C inh: -2.3

Results for CC(NC(=O)N(Cc1ccccc1)Cc1ccc2c(c1)OCO2)(C(F)(F)F)C(F)(F)F ?
V-ATPase pHluor: 1.1; CR mimetic SO: 96.3; PKA-R2B act: -2.9; PKA-R1A activ: -6.2; PolyA inh: 28.0; JMJD2C inh: -8.6

Results for Brc1ccccc1CN1CCC(N2CCCCC2)CC1 ?
V-ATPase pHluor: 2.8; CR mimetic SO: 87.1; PKA-R2B act: 9.5; PKA-R1A activ: 20.6*; PolyA inh: -7.5; JMJD2C inh: inconclusive; R1A FP artifact: 4.6; PKA-R1A act conf: 5.9

Results for COc1ccc(NC(=S)NNc2ccc(S(=O)(=O)Nc3ccccc3C(=O)O)cc2[N+](=O)[O-])cc1 ?
V-ATPase pHluor: 2.5; CR mimetic SO: 97.5; PKA-R2B act: 83.2*; PKA-R1A activ: 63.6*; PolyA inh: -6.6; JMJD2C inh: 4.4; R2B FP artifact: 50.4*; PKA-R2B act conf: 45.7*; R1A FP artifact: 50.4*; PKA-R1A act conf: 51.6*

What do the screens show for `Cc1cc(C)c(S(=O)(=O)Cc2ccccc2)c(=O)[nH]1`?
V-ATPase pHluor: -3.1; CR mimetic SO: 100.2; PKA-R2B act: -3.9; PKA-R1A activ: 21.5*; PolyA inh: 3.9; JMJD2C inh: -7.8; R1A FP artifact: 5.6; PKA-R1A act conf: 5.1

Compound activity: PubChem BioAssay, several laboratories
